# Measurements as given in PubChem BioAssay (NCI).
# Compounds without any hit were thinned out: in the full panel of roughly 79,000, 15% have a hit. Unmarked numbers belong to inactive results. The source made the active and inactive calls. Cut-off read from the data, not from the text of the source: active = growth inhibition above about 70%; inactive = the rest.
# What was measured:
# [1] = NCI Yeast Anticancer Drug Screen. Data for the rad52 strain (AID 147);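 note: 0% = growth of vehicle-treated control cultures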; conditions: S. cerevisiae rad52 mutant growth inhibition, stronger effect = higher value
# How it was run: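 DNA repair-defective yeast; compound exposure; growth scored against vehicle controls.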
# [2] = NCI Yeast Anticancer Drug Screen. Data for the wt1 strain (AID 149);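 note: 0% = growth of vehicle-treated wt1 cultures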; conditions: S. cerevisiae wt1 strain (SPY 50644) growth inhibition, stronger effect = higher value
# How it was run: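 Each compound is tested on wt1 yeast and the loss of growth versus vehicle gives the inhibition value.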
# [3] = NCI Yeast Anticancer Drug Screen. Data for the rad50EPP+ strain (AID 151);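 note: 0% = growth of vehicle-treated control cultures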; conditions: S. cerevisiae rad50 mutant strain, stronger effect = higher value
# How it was run: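 rad50EPP+ yeast treated with test compounds. Readout: growth vs vehicle control.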
# [4] = NCI Yeast Anticancer Drug Screen. Data for the mgt1 strain (AID 153); conditions: S. cerevisiae mgt1 mutant growth inhibition, stronger effect = higher value
# How it was run: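 Growth inhibition relative to vehicle controls was scored for the mgt1 yeast strain after compound exposure.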
# [5] = NCI Yeast Anticancer Drug Screen. Data for the rad50 strain (AID 155);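 note: 0% = growth of vehicle-only cultures of the same strain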; conditions: S. cerevisiae rad50 strain growth inhibition, stronger effect = higher value
# How it was run: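 Vehicle-treated cultures provide the reference for the growth inhibition reported for compound-exposed, repair-deficient yeast.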
# [6] = NCI Yeast Anticancer Drug Screen. Data for the mec2-1 strain (AID 157); conditions: S. cerevisiae mec2-1 strain, stronger effect = higher value
# How it was run: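 Growth inhibition is read against vehicle-treated controls after compound exposure of the mec2-1 yeast strain, which is defective in DNA damage repair or cell cycle control.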
# [7] = NCI Yeast Anticancer Drug Screen. Data for the rad14 strain (AID 159);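 note: 0% = growth of vehicle-treated control cultures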; conditions: S. cerevisiae rad14 strain growth inhibition, stronger effect = higher value
# How it was run: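 Inhibition of growth is reported for a repair-deficient yeast mutant following compound treatment, calculated relative to cultures that received vehicle.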
# [8] = NCI Yeast Anticancer Drug Screen. Data for the sgs1 mgt1 strain (AID 161);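 note: 0% = growth of cultures given vehicle only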; conditions: S. cerevisiae sgs1 mgt1 strain, stronger effect = higher value
# How it was run: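 Yeast cells carrying a defined DNA-repair defect were exposed to test compounds. Growth inhibition was measured relative to vehicle-treated controls.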
# [9] = NCI Yeast Anticancer Drug Screen. Data for the CLN2oe strain (AID 163);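 note: 0% = growth of vehicle-only control cultures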; conditions: S. cerevisiae CLN2oe strain, stronger effect = higher value
# How it was run: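 Compound-treated yeast; growth vs vehicle ctrl = % inhibition. Genetically altered strain (cell-cycle control).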
# [10] = NCI Yeast Anticancer Drug Screen. Data for the cln2 rad14 strain (AID 165);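 note: 0% = growth equal to vehicle treated cultures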; conditions: S. cerevisiae cln2 rad14 strain, stronger effect = higher value
# How it was run: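 Growth inhibition, relative to vehicle-treated controls, is the read-out. The test organism is a yeast strain with defined genetic alterations, cln2 rad14.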
# [11] = NCI Yeast Anticancer Drug Screen. Data for the bub3 strain (AID 167); conditions: S. cerevisiae bub3 mutant strain, stronger effect = higher value
# How it was run: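 Mutant yeast screening strain plus compound; vehicle-treated cultures serve as the 0% inhibition reference.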
# [12] = NCI Yeast Anticancer Drug Screen. Data for the wt2 strain (AID 169); conditions: S. cerevisiae wt2 strain growth inhibition, stronger effect = higher value
# How it was run: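 Compound exposure of yeast; growth compared with vehicle controls; inhibition reported.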
# [13] = NCI Yeast Anticancer Drug Screen. Data for the mlh1 strain (AID 171);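 note: 0% = growth of vehicle-treated control cultures of the same strain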; conditions: S. cerevisiae mlh1 strain growth inhibition, stronger effect = higher value
# How it was run: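 Compounds are applied to a genetically altered yeast strain, and its growth is compared with that of vehicle-treated cultures to give percent inhibition.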
# [14] = NCI Yeast Anticancer Drug Screen. Data for the sgs1 strain (AID 173);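 note: 0% = growth of vehicle-only control cultures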; conditions: S. cerevisiae sgs1 mutant, stronger effect = higher value
# How it was run: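 Compounds applied to genetically altered yeast; growth compared with vehicle-treated cultures to give % inhibition.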
# [15] = NCI Yeast Anticancer Drug Screen. Data for the mlh1 rad18 strain (AID 175); conditions: S. cerevisiae mlh1 rad18 strain growth inhibition, stronger effect = higher value
# How it was run: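 Cells of a genetically altered yeast strain, deficient in DNA damage repair, were treated with compound. Their growth was then compared with that of vehicle-treated cultures to give inhibition.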
# [16] = NCI Yeast Anticancer Drug Screen. Data for the rad18 strain (AID 177); conditions: S. cerevisiae rad18 mutant growth inhibition, stronger effect = higher value
# How it was run: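 Compounds are applied to a repair-deficient yeast strain, and growth is compared with that of vehicle-treated cultures to give percent inhibition.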
# [17] = at 5.0 µM (retest, dose inferred, filed as 0.5)
# [18] = at 50.0 µM (retest, dose inferred, filed as 5.0)
smiles,measurement,setting,value
O=C1c2ccccc2C(=O)c2sc(Nc3ccccc3Cl)nc21,growth inhibition,[1]; at 1.2 µM,-11%
same,growth inhibition,[1]; at 3.7 µM,42%
same,growth inhibition,[1]; at 11.0 µM,90% (active)
same,growth inhibition,[1]; at 33.0 µM,99% (active)
same,growth inhibition,[1]; at 100.0 µM,98% (active)
same,growth inhibition,[2]; at 1.2 µM,-17%
same,growth inhibition,[2]; at 3.7 µM,13%
same,growth inhibition,[2]; at 11.0 µM,58%
same,growth inhibition,[2]; at 33.0 µM,99% (active)
same,growth inhibition,[2]; at 100.0 µM,98% (active)
same,growth inhibition,[3]; at 1.2 µM,-37%
same,growth inhibition,[3]; at 3.7 µM,27%
same,growth inhibition,[3]; at 11.0 µM,94% (active)
same,growth inhibition,[3]; at 33.0 µM,99% (active)
same,growth inhibition,[3]; at 100.0 µM,98% (active)
same,growth inhibition,[4]; at 1.2 µM,-13%
same,growth inhibition,[4]; at 3.7 µM,19%
same,growth inhibition,[4]; at 11.0 µM,96% (active)
same,growth inhibition,[4]; at 33.0 µM,99% (active)
same,growth inhibition,[4]; at 100.0 µM,98% (active)
same,growth inhibition,[5]; at 1.2 µM,-1%
same,growth inhibition,[5]; at 3.7 µM,13%
same,growth inhibition,[5]; [17],87% (active)
same,growth inhibition,[5]; at 11.0 µM,78% (active)
same,growth inhibition,[5]; at 33.0 µM,98% (active)
same,growth inhibition,[5]; [18],99% (active)
same,growth inhibition,[5]; at 50.0 µM,89.6% (active)
same,growth inhibition,[5]; at 100.0 µM,96% (active)
same,growth inhibition,[6]; at 1.2 µM,-13%
same,growth inhibition,[6]; at 3.7 µM,32%
same,growth inhibition,[6]; [17],97% (active)
same,growth inhibition,[6]; at 11.0 µM,99% (active)
same,growth inhibition,[6]; at 33.0 µM,99% (active)
same,growth inhibition,[6]; [18],99% (active)
same,growth inhibition,[6]; at 50.0 µM,91.2% (active)
same,growth inhibition,[6]; at 100.0 µM,98% (active)
same,growth inhibition,[7]; at 1.2 µM,-19%
same,growth inhibition,[7]; at 3.7 µM,26%
same,growth inhibition,[7]; at 11.0 µM,96% (active)
same,growth inhibition,[7]; at 33.0 µM,99% (active)
same,growth inhibition,[7]; at 100.0 µM,98% (active)
same,growth inhibition,[8]; [17],100% (active)
same,growth inhibition,[8]; [18],100% (active)
same,growth inhibition,[8]; at 50.0 µM,93.7% (active)
same,growth inhibition,[9]; at 1.2 µM,3%
same,growth inhibition,[9]; at 3.7 µM,47%
same,growth inhibition,[9]; at 11.0 µM,94% (active)
same,growth inhibition,[9]; at 33.0 µM,99% (active)
same,growth inhibition,[9]; at 100.0 µM,98% (active)
same,growth inhibition,[10]; [17],57%
same,growth inhibition,[10]; [18],99% (active)
same,growth inhibition,[10]; at 50.0 µM,91.3% (active)
same,growth inhibition,[11]; at 1.2 µM,-4%
same,growth inhibition,[11]; at 3.7 µM,54%
same,growth inhibition,[11]; [17],99% (active)
same,growth inhibition,[11]; at 11.0 µM,97% (active)
same,growth inhibition,[11]; at 33.0 µM,99% (active)
same,growth inhibition,[11]; [18],99% (active)
same,growth inhibition,[11]; at 50.0 µM,90.1% (active)
same,growth inhibition,[11]; at 100.0 µM,97% (active)
same,growth inhibition,[12]; at 1.2 µM,1%
same,growth inhibition,[12]; at 3.7 µM,77% (active)
same,growth inhibition,[12]; at 11.0 µM,99% (active)
same,growth inhibition,[12]; at 33.0 µM,99% (active)
same,growth inhibition,[12]; at 100.0 µM,98% (active)
same,growth inhibition,[13]; at 1.2 µM,-30%
same,growth inhibition,[13]; at 3.7 µM,-6%
same,growth inhibition,[13]; at 11.0 µM,94% (active)
same,growth inhibition,[13]; at 33.0 µM,99% (active)
same,growth inhibition,[13]; at 100.0 µM,97% (active)
same,growth inhibition,[14]; at 1.2 µM,-6%
same,growth inhibition,[14]; at 3.7 µM,16%
same,growth inhibition,[14]; at 11.0 µM,82% (active)
same,growth inhibition,[14]; at 33.0 µM,99% (active)
same,growth inhibition,[14]; at 100.0 µM,97% (active)
same,growth inhibition,[15]; [17],96% (active)
same,growth inhibition,[15]; [18],99% (active)
same,growth inhibition,[15]; at 50.0 µM,85.8% (active)
same,growth inhibition,[16]; at 1.2 µM,-14%
same,growth inhibition,[16]; at 3.7 µM,25%
same,growth inhibition,[16]; at 11.0 µM,83% (active)
same,growth inhibition,[16]; at 33.0 µM,99% (active)
same,growth inhibition,[16]; at 100.0 µM,97% (active)
